Hits are enriched below; roughly 3.5% of the tested compounds scored in any of these assays.
GPR151 ag – activators of human GPR151. 650,000 tested, 1% active. activation, % at 11.2 µM. PathHunter beta-arrestin GPR151 cells, luminescence; in the data active = activation above about 4.9%
TEAD-YAP inh – TEAD-YAP interaction inhibition; HEK-TIYL cells, TEAD-Gal4/YAP UAS-luciferase luminescence; 640,000 tested, 1.4% active; inhibition, % at 9.12 µM; in the data active = inhibition above about 32%
FBW7 activator – human FBW7 E3 ligase activation, primary screen; normalized activity (activation), % at 26.1 µM; AlphaScreen FBW7–phospho-cyclin E peptide binding, activator screen; 650,000 tested, 0.13% active; in the data active = normalized activity above about 1.9%;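 note: purified mutant Fbw7 with reduced substrate affinity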
MITF primary – blocks human microphthalmia-associated transcription factor; inhibition, % at 2.6 µM; AlphaScreen MITF homodimerization, bead proximity signal; AID 1259374; 650,000 tested, 0.91% active; in the data active = inhibition above about 50%
Target sequence (O75030 whole entry, looked up): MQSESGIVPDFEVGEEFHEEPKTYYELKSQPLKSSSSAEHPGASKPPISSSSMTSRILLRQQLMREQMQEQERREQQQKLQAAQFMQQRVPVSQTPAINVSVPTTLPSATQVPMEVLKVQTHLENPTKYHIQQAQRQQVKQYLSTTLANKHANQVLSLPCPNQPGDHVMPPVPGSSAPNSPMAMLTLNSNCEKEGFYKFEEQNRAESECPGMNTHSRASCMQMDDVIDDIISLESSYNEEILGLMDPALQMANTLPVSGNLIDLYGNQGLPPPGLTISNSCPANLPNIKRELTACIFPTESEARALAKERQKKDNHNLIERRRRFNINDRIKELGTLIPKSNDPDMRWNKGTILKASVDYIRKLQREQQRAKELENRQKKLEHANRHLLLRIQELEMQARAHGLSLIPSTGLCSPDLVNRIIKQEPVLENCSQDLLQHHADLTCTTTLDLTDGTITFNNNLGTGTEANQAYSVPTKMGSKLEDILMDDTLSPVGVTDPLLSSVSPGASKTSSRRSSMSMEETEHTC
MITF inh conf – confirmation of human MITF inhibitors. shares compounds with MITF primary. AlphaScreen MITF homodimerization, biotin/His-MITF beads. inhibition, % at 2.6 µM. 4,700 tested, 16% active. AID 1259372;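 active = inhibition above a cutoff derived from the DMSO control wells, cut at about 28% in these data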;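 note: inhibitors lower the bead chemiluminescence by keeping MITF from dimerizing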
AlphaScreen DR – optically interferes with AlphaScreen signal in dose response; 480 tested, 6% active; IC50, µM; AlphaScreen optical interference counterscreen, cell-free; AID 1259373; shares compounds with MITF primary; call rule not given here
AlphaScreen intf2 – AlphaScreen optical interference, counter-screen; shares compounds with MITF primary; LysRS AlphaScreen counterscreen, signal interference, triplicate; inhibition, % at 2.6 µM; 4,700 tested, 7.6% active;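 active = inhibition above a cutoff derived from the DMSO control wells, cut at about 30% in these data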
A number is an active result; n = inactive; x = no result shown.

SMILES	GPR151 ag	TEAD-YAP inh	FBW7 activator	MITF primary	MITF inh conf	AlphaScreen intf2	others
CCOc1ccc(-c2n[nH]c3c2C(c2ccc(F)cc2)NC3=O)cc1 (stereo not drawn)	n	n	n	n	x	x
CCOc1ccccc1N1CCN(Cc2ccoc2)CC1	n	n	n	53	n	n
CCOC(=O)c1c(NC(=O)CSc2nnc(C)s2)sc2c1CCC2	n	n	n	54	n	n
COc1ccc(-n2ccn(CC(=O)Nc3ccc(C)cc3)c2=O)cc1	n	n	n	n	x	x
CCCCS(=O)(=O)N1CCN(CC(=O)c2cccs2)CC1	n	n	n	60.6	n	n
CSc1ccccc1NC(=O)CC1Sc2ccc(C(F)(F)F)cc2NC1=O (stereo not drawn)	n	n	n	55.6	n	n
CC(C)CCOc1cccc(C(=O)Nc2ccc(-c3nc4ncccc4o3)cc2)c1	n	n	n	n	x	x
CCOC(=O)c1cnn(-c2ccccc2Cl)c1CNCCNC(C)=O	n	n	n	83	n	n
O=[N+]([O-])c1cccc(CN2CCN(S(=O)(=O)c3ccc(F)cc3)CC2)c1	n	n	n	57	n	n
Cc1cccc(NC(=O)CC2Sc3ccc(C(F)(F)F)cc3NC2=O)c1C (stereo not drawn)	n	n	n	65.7	n	n
CC(=O)c1ccc(-c2ccc(C(=O)N(C)CCN(C)C)c(NCc3cccnc3)n2)s1	n	n	n	n	x	x
Cc1nc2ccccn2c1-c1ccnn1S(=O)(=O)c1ccc(F)cc1	n	n	n	73	n	n
CCN1C(=O)NC(c2cc(Br)ccc2OC)C(C(=O)OC)=C1C (stereo not drawn)	n	n	n	59.2	n	n
CCN1CCN(CC(=O)N(C)c2ccccc2)CC1	n	n	n	67.4	n	n
O=C(c1ccco1)N1CCN(Cc2ccccc2F)CC1	n	n	n	61.2	n	n
CCOc1ccccc1OCCOCCN1CC(C)OC(C)C1 (stereo not drawn)	n	n	n	53	n	n
CC(=O)N(Cc1cccnc1)Cc1cc2ccccc2[nH]c1=O	n	n	n	n	x	x
FC(F)(F)c1ccccc1CN1CCN(C2CCCCCC2)CC1	n	n	n	78	n	n
Cc1cccc(OCC(=O)N(C)CCc2ccccn2)c1	n	n	n	62	n	n
CN(CCn1ccnc1)c1nc2nonc2nc1NCc1ccccc1	n	n	n	n	x	x
CN(C)CCN(C)Cc1ccc(-c2ccccc2)cc1	n	n	n	52	n	n
Cc1ccccc1CN1CCN(C2CCCCCC2)CC1	n	n	n	69	n	n
COc1ccc(CN2CCC(N3CCCCC3)CC2)cc1	n	n	n	53.5	n	n
COc1c(Cl)cc(C(=O)Nc2ccc(O)cc2)cc1Cl	n	n	n	n	x	x
CCOc1ccccc1OCCOCCNC(C)CC (stereo not drawn)	n	n	n	76.6	n	n
SMILES	GPR151 ag	TEAD-YAP inh	FBW7 activator	MITF primary	MITF inh conf	AlphaScreen intf2	others
COc1ccc(CN2CCN(Cc3ccccc3Cl)CC2)c(OC)c1	n	n	n	79.8	n	n
CCC(C)c1ccccc1OCCNC(C)C (stereo not drawn)	n	n	n	85.4	n	n
COC(=O)Cc1c(C)c2c(OCC(=O)c3cccc([N+](=O)[O-])c3)cc(C)cc2oc1=O	n	n	n	n	x	x
CN(C)c1cccc(Nc2nc(C(=O)NC3CCN(Cc4ccccc4)CC3)cs2)c1	n	n	n	58	n	n
CCOC(=O)C(=O)NCC1CCCN1S(=O)(=O)c1cccs1 (stereo not drawn)	n	n	n	n	x	x
O=C(Nc1cc(Cl)ccc1Cl)/C(=C/c1cccc([N+](=O)[O-])c1)NC(=O)C1CCCCC1	n	n	n	n	x	x
Cc1nc(N2CCCCC2)c2ccsc2n1	n	n	n	91.5	n	n
O=C(N/N=C/c1ccccc1Cl)c1cncc(Br)c1	n	n	n	n	x	x
O=S(=O)(c1ccc(F)cc1)N1CCN(C2CCCC2)CC1	n	n	n	n	x	x
COCC(=O)NC1CCN(C(=S)Nc2ccccc2Cl)CC1	n	n	n	n	x	x
COc1cc(OC)c(OC)cc1/C=C(\C#N)C(=O)Nc1ccc([N+](=O)[O-])cc1O	n	n	n	n	x	x
Nc1cccc(N2C(=O)c3cc(S(=O)O)cc4c(N)c(S(=O)O)cc(c34)C2=O)c1	n	n	n	58	79	n	AlphaScreen DR=n
Fc1cccc(/C=N/n2c(-c3ccncc3)n[nH]c2=S)c1	n	n	n	n	x	x
CCC(=O)Oc1ccc(C2Sc3ccccc3NC3=C2C(=O)c2ccccc23)cc1 (stereo not drawn)	n	n	n	n	x	x
Cc1[nH]c2c(-n3c(C)cc(C(F)(F)F)cc3=O)cccc2c1C	n	n	n	53	n	n
CCC(C)c1ccccc1OCCN1CCOCC1 (stereo not drawn)	n	n	n	84	n	n
O=S(=O)(c1ccc(F)cc1)N1CCN(C2CCCCC2)CC1	n	n	n	84.8	n	n
Clc1ccc(OCCN2CCCC2)c2ccccc12	n	n	n	53	n	n
CCN(CC)S(=O)(=O)Cc1ccccc1Cl	n	n	n	n	x	x
COc1cccc(CN2CCN(CCCc3ccccc3)C(CCO)C2)c1 (stereo not drawn)	n	n	n	n	x	x
O=C1N[C@@H](Cc2ccc(Cl)cc2)C(=O)N2CCN(Cc3ccccc3)C[C@H]12	n	n	n	n	x	x
COc1ccc(C(=O)Oc2c(CN3CCOCC3)cc(Cl)c3cccnc23)cc1OC	n	n	n	n	x	x
COc1ccc(CN2CCN(CCCc3ccccc3)CC2)cc1OC	n	n	n	59	n	n
Cc1ccc(-c2csc3nnc(SCC(=O)NCCc4ccccc4)n23)cc1	n	n	n	n	x	x
CCn1c(O)c(/C=C2\C=Nc3ccc(Br)cc32)sc1=O	n	n	n	n	x	x
SMILES	GPR151 ag	TEAD-YAP inh	FBW7 activator	MITF primary	MITF inh conf	AlphaScreen intf2	others
Cc1ccc(NC(=O)CSc2nnc(-c3cccs3)n2C)cc1[N+](=O)[O-]	n	n	n	n	x	x
O=C(CNC(=O)c1cccs1)OCc1c(F)cccc1Cl	n	n	n	n	x	x
O=C(O)c1coc(CNC(=O)c2cocc2C(=O)O)c1	n	n	n	64	50	n	AlphaScreen DR=n
CC1=C(C(=O)NC2CCCc3c2cnn3-c2ccc(F)cc2F)OCCO1 (stereo not drawn)	n	n	n	n	x	x
COc1ccc(S(=O)(=O)N2CCN(CCCc3ccccc3)CC2)cc1	n	n	n	n	x	x
CN(C)CCNc1ccnc2c(-c3cccc(Cl)c3)cnn12	n	n	n	n	x	x
O=C1CCCCC1CNc1cccc(C(F)(F)F)c1 (stereo not drawn)	n	n	n	74	n	n
CC(=O)Nc1ccc(C(=O)Nc2ccncc2)cc1	n	n	n	n	x	x
CN(C)c1ccc(/C=C2\N=C(c3ccccc3F)OC2=O)cc1	n	n	n	n	x	x
CCC1CCCCN1S(=O)(=O)c1ccc(Cl)c(OC)c1 (stereo not drawn)	n	n	n	n	x	x
O=C(c1cccc2ccccc12)N1CCN(Cc2cccc([N+](=O)[O-])c2)CC1	n	n	n	76	n	n
NC(=O)c1oc2ccccc2c1NC(=O)c1sc2ccccc2c1Cl	n	n	n	57.7	n	n
